# Out of some 53,000 sequences screened, about 3,700 (7%) were called active. The entries come from a sample that favours actives as a whole. Values without a mark were called inactive.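 Rule for the calls: active = gene knockdowns whose robust z-score for IL-1 alpha signal is at least 2 or at most -2, so actives lie on both sides; inactive = the rest.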
# Assay: Components of the Cytosolic LPS Sensing Pathway: Gene Identification via Genome-wide siRNA Screen
# Conditions: RAW264.7 macrophages, IL-1a HTRF, actives lie on both sides, screened at 100 nM (by protocol), cells primed 5 h with Pam3CSK4 first
# From the text: Non-canonical inflammasome activation by cytosolic LPS is a critical component of the host response to Gram-negative bacterial infection, however we lack a comprehensive understanding of the cellular processes that control this pathway. Here we describe a genome-wide siRNA screen to identify genes regulating the mouse macrophage IL-1 alpha response to cytosolic LPS.
# RAW264.7 cells were maintained in complete DMEM media, comprising DMEM with 4.5 g/L glucose, 10% FBS (Gemini Bio-Products, West Sacramento, CA), 2 mM Glutamine (Lonza) and 20 mM HEPES (Lonza), hereafter complete DMEM.
# The RNAi screen was conducted in 384-well format using the Ambion Silencer Mouse Genome siRNA Library (#4391425), which consists of three unique, nonoverlapping, nonpooled siRNAs for each of 17,000 gene targets. siRNA reagents ([…]) were stamped into 384-well white flat-bottom microplates (Corning, 3570) using a Velocity11 VPrep liquid handling system (Agilent) integrated into a BioCel robotic platform (Agilent) in columns 1-22, leaving columns 23-24 empty for negative (Ambion, Negative control #1) and positive (mouse Casp4) controls, respectively. The median value of each plate's negative control column was used to normalize sample wells, and the positive control was used to assess transfection efficiency and assay performance.
# Lipofectamine RNAiMAX Transfection Reagent ([…]; Invitrogen) was added in […] serum-free, antibiotic-free media to plate wells using a Thermo Scientific Matrix WellMate and Microplate Stacker. Plates were incubated for 45 min at room temperature to allow for the sufficient formation of siRNA-lipid complexes. Cells were seeded at a density of 1x10^4 cells per well in 20 microL media containing 20% (vol/vol) FBS without antibiotics. The final concentration of siRNA in each well was 100 nM. Cells were cultured for 48h at 37 degrees C in 5% CO2 before addition of […] of TLR ligand Pam3CSK4 for 5 hours. The medium was then removed, replaced with […] growth media and cell were transfected with […] of LipidA and TransIT-TKO (Mirus) for 24 hour. At the end of the LipidA treatment, […] of supernatant was transferred to a 384 Greiner Bio-one non-binding low volume plate and […] of IL-1a HTRF reagent (Cisbio, 62MIL1APEH) was added and incubated at room temperature overnight. The plates were read on an EnVision plate reader (PerkinElmer). Cell viability was measured by adding 20ul Cell Titer Glo to the original plate and running a luminescence read on the EnVision. The quantified IL-1a signal for each siRNA gene-targeted well was divided by the median of the negative control wells and multiplied by 100 to achieve a negative control normalized value for each well/siRNA. This normalized value was then used to generate a robust z-score by first taking the log of each value and then by subtracting the median and dividing by the […].
row,Sequence,z-score
1,CCUGAUCAACAAACCGGAUTT against Rfxank,1.29
2,GCCAAGUCUGCUUCACGAGTT against Nyap1,1.82
3,GGAAGUAACAUGCUUCUAGTT against Ccdc42,0.75
4,GGAAAUGUACAUCAUCAAGTT against Cnga2,-1.24
5,GGCAAUGGCUUGGUCUUUUTT against Mapk6,0.0141
6,CGGAACCAUAGGGAAUCAGTT against Cmc2,2.04 (active)
7,GGAGACAUAUGAAGAGAUATT against Lsm3,-0.702
8,GGGUUUGCACUAGUUUAUUTT against Rap1a,0.632
9,GGAUGAAGUGUGUUUUGGCTT against Sim1,0.95
10,CCAUAUGAGAAGAUGACACTT against Pdcl2,-1.39
11,GGCCAAACUAAUGUUUUUCTT against Prox2,-0.594
12,GGUUUUGGGUCUAUGCUUCTT against Sde2,0.311
13,GGAUCAUGUCAUCACAAAATT against Fzd3,-0.319
14,CGUGGUCAUCUGGUAUGAGTT against Zfp653,2.53 (active)
15,GGCACUCUCAGCUUUUGACTT against Olfr2,-2.43 (active)
16,GGUAUAUUGUGCCAGCACATT against Olfr705,0.00345
17,GCUGGAGUGUCAGUCAUAUTT against Reg4,3.35 (active)
18,GGCAACAUUGAACAUGCCUTT against Stambp,-1.76
19,GCGGGACUUUAUCUCAUCCTT against Mfsd4b1,-0.815
20,GCUUAUAAGAGUCUAUCUUTT against Stam,-0.217
21,GGCAGAUGGUAUCAGCUGUTT against Cd248,-1.11
22,GGCAUGUGGUUGAAGGCCUTT against Fank1,-0.337
23,GGAACUUUAUGUGGAAAGATT against Vmn1r235,-0.449

row,Sequence,z-score
1,CCCUAUUUGUCAGCGGUCUTT against Rbpms,-1.94
2,GGAAAGAGAAAAACAACCATT against Cngb3,-0.522
3,GGAUAGCACAGCCCUACAUTT against Kcns1,-0.197
4,GCGCACAAGCCUUACUAAATT against Zfp560,0.0854
5,GGCCAACAAGGAAAACAUCTT against Bcas2,1.33
6,GGAAUACAUAGCACACGGUTT against Apba2,1.06
7,GCUGAUGUGAAUGGCUCACTT against Gmeb2,-1.02
8,GGAACUAUCACGUGUUCUATT against Myo7a,0.837
9,GGGAAGAAAGACUCAAACUTT against Dcdc2a,0.919
10,GGACAAAGAUAAUGGAAAATT against Erlec1,0.353
11,GGAUUUGUACACACUUCAATT against Tcim,1.48
12,GAACAUCAUCUCACACUCATT against Olfr874,-0.000467
13,GGAGAAACUGAAACAAGCUTT against Gpc4,0.403
14,GGCCCUCAUGAUUGCUAUGTT against Nek8,-0.722
15,GCCAGUGGUAUCUGGAAGUTT against Brca2,0.0865
16,CCUCUUCGGGAAAAUUCUATT against Dao,-0.083
17,GGCUAUGCUGCCUACUACUTT against Bmp7,-2.63 (active)
18,GGAAGUAAAAACAUACCUUTT against Chac2,2.02 (active)
19,GGAACAUCUUCAAAGAAGATT against Minar1,-0.963
20,GGACGUGUUCGGAAACCUATT against Psmc3ip,0.134
21,GGAGAAAUUUCUGAGAAGATT against Slc51a,-1.24
22,GGCUUGGAAUGACACUACUTT against Maged1,-1.12
23,GCUACUAAGCACCUAGAGATT against Fxr2,-0.932

row,Sequence,z-score
1,GCUGUACACAGUGAGGAAGTT against Gcat,5.42 (active)
2,GGGACAAUUGGAAAGGCGATT against Wdr55,0.507
3,GGGCCAUGAUAGGACACACTT against Nme4,2.97 (active)
4,GGGCUACUAUUCAUUGAUCTT against 4930550L24Rik,1.94
5,CCAUUCCAGUUAUGUCAAUTT against Pus3,-1.06
6,GCUCGAGUGUAAGAUCUGUTT against Rnf182,0.355
7,GGGCAAACCGGAAAAACAGTT against Ccdc71,-2.06 (active)
8,CGACGAAUGUCCUGAACAUTT against Tmem106a,-0.193
9,GCAACACACUGCUUCCUGGTT against Tmem19,-1.38
10,CCUCUUAAACAUGUCCUAGTT against Atp6v0a2,-1.04
11,GGAACCUCUCAGAUUUUCATT against Zfp599,0.828
12,GGUUUUUUGUAGCAAACAGTT against Phc2,-2.7 (active)
13,GGUUCAUCAAACUUGCUUGTT against Olfr1312,0.569
14,GGAAGAACCACCACAAACUTT against Cstdc2,-0.0281
15,GCGUGAUCAUUGAUGUGGATT against Slc5a7,0.364
16,GAUGUACUUGAUAAAGCCUTT against Ugt2b37,3.68 (active)
17,GGCAGAUUCAGACCUUCGATT against Sult1c2,-0.753
18,GGCCGUUCAUUUCCUCAUCTT against Galr2,-0.359
19,GGUUCAGAAUUUAACCUUATT against Phc3,3 (active)
20,CCUGUCGUUUAACCCUGUCTT against Fis1,-0.96
21,GGUAAAACAGAGGAGUCGGTT against Scaf1,-0.444
22,GGAGACAGUGGUAUUUUGATT against Birc5,0.468
23,CGGUUGAUGGAAAAAUACATT against Ppef2,2.43 (active)
